High-throughput results from PubChem BioAssay.
NadD inh – inhibitors of Staphylococcus aureus NadD; purified NadD enzyme, colorimetric absorbance read-out; inhibition, % at 20 µM; 0.78% of 360,000 active; in the data active = inhibition above about 26%
UBC9 SUMO inh – inhibitors of human SUMOylation (UBC9). P63279. HTRF SUMOylation assay, SAE1/SAE2 + UBC9, in vitro. inhibition, % at 35 µM. 0.36% of 290,000 active. AID 2006; in the data active = inhibition above about 50%, passing the limit was not always enough
Target sequence (P63279 whole entry, looked up): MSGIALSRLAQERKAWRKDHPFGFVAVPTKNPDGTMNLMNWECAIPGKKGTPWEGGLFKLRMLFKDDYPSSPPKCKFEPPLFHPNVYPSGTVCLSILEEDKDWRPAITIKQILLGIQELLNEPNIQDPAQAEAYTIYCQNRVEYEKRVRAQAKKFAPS
PHOSPHO1 block – blocks human PHOSPHO1 phosphatase activity. recombinant PHOSPHO1, absorbance phosphatase assay. inhibition, % at 13.3 µM. 1.1% of 290,000 active. AID 1565; in the data active = inhibition above about 60%
Target sequence (Q8TCT1 whole entry, looked up): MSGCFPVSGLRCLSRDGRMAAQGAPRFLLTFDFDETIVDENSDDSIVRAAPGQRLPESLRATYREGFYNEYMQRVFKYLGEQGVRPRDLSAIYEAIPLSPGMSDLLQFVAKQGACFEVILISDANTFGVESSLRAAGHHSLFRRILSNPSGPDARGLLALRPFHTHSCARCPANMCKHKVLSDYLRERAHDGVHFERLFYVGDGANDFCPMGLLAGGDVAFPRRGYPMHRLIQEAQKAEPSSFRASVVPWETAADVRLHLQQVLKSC
p-CIP stab down – p/CIP protein destabilization. AID 1984. 0.01% of 290,000 active. decrease of EGFP signal, % at 10 µM. F442A p/CIP-EGFP cells, EGFP fluorescence, 16 h. Q05BA5;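 active = EGFP signal decrease of at least 30% at 10 µM or well 3 SD below plate mean, unless failing retest; inactive = the rest, including hits failing retest or dose response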
A number is an active result; . = inactive; / = not tested or not shown. Rows were chosen to be rich in hits. Some 1.8% of all compounds tested hit in one or more screens of this group.

SMILES	NadD inh	UBC9 SUMO inh	PHOSPHO1 block	p-CIP stab down
CCOC(=O)c1c(Nc2ccc(Cl)cc2)sc(/C=C2\C=Nc3ccccc32)c1O	33	.	.	.
COc1ccc(-n2cc(CNCCc3nc(C)cc(C)n3)c(-c3ccccc3Cl)n2)cc1	.	.	.	.
CC(C)(C)OC(=O)NNC(=S)NCc1ccc(Cl)cc1	.	.	73	.
N#Cc1cccc(NC(=O)c2cc(C3CCCCN3C(=O)c3ccccn3)on2)c1 (centres undefined)	.	/	/	/
O=C(O)CN1C(=O)/C(=C\c2ccccc2OCc2ccc(Cl)cc2Cl)SC1=S	.	.	.	.
NC(=O)c1sc2nc(-c3cccs3)ccc2c1N	.	.	.	.
Nc1ccccc1-c1nnc(SCc2ccccc2Cl)[nH]c1=O	.	.	.	.
CCOc1ccc(-c2nnc3ccc(SCc4ccc(C(=O)OC)o4)nn23)cc1	.	.	95	.
COc1ccccc1NS(=O)(=O)c1cccc(C(=O)N/N=C/c2ccc(C)o2)c1	.	.	.	.
COc1cccc(C(O)c2nc(-c3cccc(CO)c3)cs2)c1 (centres undefined)	.	/	/	/
Cc1cc(C(F)(F)F)nn1Cc1n[nH]c(=S)n1Cc1ccccc1	.	.	.	.
O=C(C[n+]1cccc2ccccc21)c1ccc(NC(=O)c2ccccc2)cc1	.	.	.	.
CCN(CC)c1ccc(NC(=O)Cn2cc3c(n2)CCC(C)C3)c(C)c1 (centres undefined)	.	.	83	.
CC(=O)NNC(=S)Nc1cc(S(=O)(=O)N(C)C)ccc1C	.	.	.	.
NS(=O)(=O)c1ccc(Oc2ccc(S(N)(=O)=O)cc2)cc1	.	.	62	.
CCCCn1nnnc1C(c1ccccc1)N1CCN(c2c(Cl)cncc2Cl)CC1 (centres undefined)	.	/	/	/
CCOP(=O)(NC(c1ccccc1)c1nc2ccccc2[nH]c1=O)OCC (centres undefined)	.	.	61	.
C=CCN(CC=C)CC(=O)Nn1c(C)ccc1C	.	/	/	/
O=S(=O)(O)c1cccc2c(N=Nc3ccc(O)c4ncccc34)cccc12	.	90.4	.	.
CC1=C(C(=O)N(C(C)C)C(C)C)CC(CC(=O)NCCCCc2ccccc2)C(=O)N1CCCN1CCCC1=O (centres undefined)	.	/	/	/
CCCCCn1nnnc1-c1nc2cc(C)c(C)cc2[nH]c1=O	.	/	/	/
COc1ccc(N2CCN(C(=O)CCCn3c(=S)[nH]c4cc5c(cc4c3=O)OCO5)CC2)cc1	.	.	.	.
CCOC(=O)c1ccccc1N/C=C1\CCCC1=O	.	.	94	.
CCn1c(SCC(=O)c2cc(C)n(-c3ccc(C(=O)OC)cc3)c2C)nnc1-c1cccnc1	.	.	.	.
O=C(OCc1csc(-c2ccccc2)n1)c1cccs1	.	.	63	.
SMILES	NadD inh	UBC9 SUMO inh	PHOSPHO1 block	p-CIP stab down
COc1ccc(NC(=O)c2ccc3c(c2)NC(=O)CS3)cc1	.	/	/	/
CN(C)c1ccc(CNC(=O)/C=C/[C@H]2O[C@@H](n3ccc(=O)[nH]c3=O)[C@H](O)[C@@H]2O)cc1	.	/	/	/
COc1ccc(NC(=O)Nc2cccc3c2O[C@H](CN(C)S(=O)(=O)c2c(C)noc2C)[C@@H](C)CN([C@H](C)CO)C3=O)cc1	.	/	/	/
CCOC(=O)N1CCN(C(=O)c2cccc(-n3c(=S)[nH]c4cc(Cl)ccc4c3=O)c2)CC1	.	.	63.9	.
CC(C)(C)C(=O)NC(Nc1cccc2cccnc12)C(Cl)(Cl)Cl (centres undefined)	.	.	76	.
CC(=O)Nc1ccc(C(=O)CSc2nnc(-c3ccc(O)cc3)n2CC2CCCO2)cc1 (centres undefined)	.	.	65.3	.
CCOC(=O)c1c(CN2CCCCC2)n(C)c2cc(Br)c(OC)cc12	.	.	63.9	.
Cc1cccc(C(=O)NC(=S)NNC(=O)c2cccs2)c1	.	.	88	.
CC(=O)NC1C(=O)N(CCN2CCOCC2)c2ccc(C)cc21 (centres undefined)	.	81	/	.
COc1cc(/C=C2\C(=O)N(c3ccccc3)N=C2C)ccc1Oc1ccc([N+](=O)[O-])cc1[N+](=O)[O-]	36.2	/	.	.
COc1ccc(OCc2nnc(SCC(=O)O)n2N)cc1	.	.	60	.
O=[N+]([O-])c1ccc(N/N=C/c2ccc(O)c(O)c2O)c(S(=O)(=O)N2CCOCC2)c1	29.0	.	.	.
COc1ccc(NC(=O)C[C@H]2C(=O)N(C3CCCCC3)C[C@@H]2CSC)cc1	.	/	/	/
O=[N+]([O-])c1cc(CN2CCOCC2)c2cccnc2c1O	/	89.0	.	.
CCN(CC)c1ccc(C(=S)N2CCN(c3ccccc3)CC2)cc1	.	.	74.0	.
O=C(O)c1ccc(COc2ccc(/C=N/NC(=O)c3cccs3)cc2)cc1	.	.	76.8	.
O=C(CSc1ncccn1)N1CCN(C(=O)CSc2ncccn2)CC1	.	.	.	.
O=C1CSC(=S)N1c1cccnc1	.	.	97.5	.
Cc1occc1C(=O)NNC(=S)Nc1cccc([N+](=O)[O-])c1	.	.	88	.
O=C(CCN=C1NS(=O)(=O)c2ccccc21)NCc1ccccc1F	.	/	/	/
O=C(NNC(=S)Nc1ccc(Br)cc1)c1ccccc1	.	.	.	.
COc1ccc(NC(=S)Nc2cccc3cnccc23)cc1	.	94.0	.	.
COC(=O)[C@H]1C[C@H]2[C@@H]3CC[C@H]4C[C@@H](OC)CC[C@]4(C)[C@H]3CC[C@]2(C)[C@@]2(CCCO2)O1	.	/	/	/
O=C(N/N=C/c1ccncc1)c1cc2ccccc2o1	.	.	.	.
O=C(Nn1c(O)c(C=C2N=c3ccccc3=N2)sc1=S)c1ccccc1	.	.	86	.
SMILES	NadD inh	UBC9 SUMO inh	PHOSPHO1 block	p-CIP stab down
O=C(Nc1ccc2c(c1)OCCO2)C1CCN(C(=O)c2ccc([N+](=O)[O-])cc2)CC1	.	.	66.2	.
Cc1nc(NC(=O)c2ccc(Cl)cc2)sc1Cc1ccc2c(c1)OCO2	.	.	71.2	.
COc1cccc(C(O)c2ncc(-c3cccc(F)c3)[nH]2)c1 (centres undefined)	.	/	/	/
CCCNC(=O)C1(C)CCN(Cc2noc(-c3ccccc3OC)n2)C1 (centres undefined)	.	/	/	/
Cc1ccccc1NC(=O)C1c2cccc[n+]2CC(=O)N1c1c(C)cccc1C (centres undefined)	.	.	95	.
CCCOC(=O)CSC1=C(C#N)C(c2ccccc2OCC)C(C#N)C(=O)N1 (centres undefined)	.	.	75	.
Cc1cccc(N2CCN(C(=O)CCNS(=O)(=O)c3ccc4c(c3)oc(=O)n4C)CC2)c1C	.	.	63	.
CCCCCCCCOC(=O)c1cc([N+](=O)[O-])c(Sc2ncnc3nc[nH]c23)c([N+](=O)[O-])c1	.	/	/	/
Cc1c(Cl)ccc2sc(NC(=O)C3CC3)nc12	.	.	.	.
O=C(COC(=O)c1cc(Br)ccc1O)Nc1ccc2c(c1)OCO2	.	/	/	/
Cc1cccc(C)c1-n1nnnc1C1(C)CCC(=O)N1CC1CCCCC1 (centres undefined)	.	/	/	/
O=C(O)c1cccc2cc(-c3ccccc3)oc(=O)c12	.	.	.	.
